The source of these data is PubChem BioAssay (Tox21).

SMILES strings stand for the structures. Unmarked numbers belong to inactive results. The source made the active and inactive calls. The call rests on the fitted dose curve; in most records, active means well fitted curve in the direction sought with a large enough effect in the repeat runs; inconclusive means weak or mixed curves; inactive means flat fitted curve, though single readings scatter.
On the % scale 0 is the no-effect control and ±100 the full control effect.

The nature of the assay: qHTS assay to test for compound auto fluorescence at 535 nm (green) in HepG2 cell free culture (AID 720686). As to conditions: Cell-free medium, green autofluorescence 485/535 nm; series mostly up to 91.3 µM.
Take `CC(C)COC(=O)COc1ccc(Cl)cc1Cl`: the outcome was inactive.

`O=c1[nH]c(=O)c2[nH]c(=O)[nH]c2[nH]1`: the compound was called inactive.

In the case of `NS(=O)(=O)c1cc2c(cc1Cl)NC(C(Cl)Cl)NS2(=O)=O` (stereo unspecified), the fluorescence, % of fluorescein control was -0.0047% [at 18.6 µM].

For the compound `SCCSCCS`, the call was inactive.

`Cc1cc(C)cc([N+](=O)[O-])c1`: the call was inactive.

On to `CCCCOC(=O)C(C)OC(=O)CCC` (stereo unspecified), for which the result was inactive.

`CC1=NN(c2ccc(S(=O)(=O)O)cc2)C(=O)C1N=Nc1ccccc1` (stereo unspecified): the compound was called inactive.

Take `O=C(O)c1ccccc1C(=O)Nc1ccc(S(=O)(=O)Nc2nccs2)cc1`: the result was inactive.

For the compound `FC(F)(F)/C(=N\OCC1OCCO1)c1ccc(Cl)cc1`, the result was inactive.

On to `Nc1ccc(/C=C/c2ccc(N)cc2S(=O)(=O)O)c(S(=O)(=O)O)c1`, for which the result was inactive.

On to `CCOC(=O)CC#N`, for which the result was inactive.

As to `COc1cc(C=O)ccc1OC(=O)C(C)C`, the compound was classed as inactive.

As to `CCCOC(=O)CCCCC(=O)OCCC`, the call was inactive.

Take `OC(CCN1CCCCC1)(c1ccccc1)c1ccccc1`: the compound was called inactive.

Consider `C[C@H]1O[C@H](O[C@H]2[C@H](O)[C@@H](O)[C@@H](O[C@H]3[C@H](O)[C@@H](O)[C@H](O)O[C@@H]3CO)O[C@@H]2CO)[C@H](O)[C@@H](O)[C@@H]1N[C@H]1C=C(CO)[C@@H](O)[C@H](O)[C@H]1O`, for which the compound was classed as inactive.

As for `O=S(=O)(O)CCO`, the call was inactive.

`NCCc1ccn[nH]1`: the fluorescence, % of fluorescein control was -0.0021% [at 18.6 µM].

For `CCCCC(CC)C(=O)OC(C)C` (stereo unspecified), the result was inactive.

Take `CCC(=O)c1ccc(O)cc1`: the call was inactive.

For `CCCCCCCCC(=O)OCC`, the call was inactive.

Consider `COc1cc2c3cc1Oc1cc(ccc1O)C[C@@H]1c4c(cc(OC)c(O)c4Oc4ccc(cc4)C[C@@H]3N(C)CC2)CC[N+]1(C)C`, for which the compound was called inactive.
